An excerpt weighted towards active compounds, which were near 2.3% of everything screened.
CHT inh: inhibits the human high affinity choline transporter | Q9GZV3 | CHT-expressing cells, membrane potential dye, choline response; hits give low values | B-score at 10 µM | 310,000 compounds, 0.86% hits;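 active means B-score over 3 SD under the library average, and starting fluorescence ratio not unusually high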;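 further: choline stimulus applied at its EC90 after an EC20 pre-addition; B-score computed on integrated fluorescence ratio after choline addition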
Target sequence (Q9GZV3 whole entry, looked up): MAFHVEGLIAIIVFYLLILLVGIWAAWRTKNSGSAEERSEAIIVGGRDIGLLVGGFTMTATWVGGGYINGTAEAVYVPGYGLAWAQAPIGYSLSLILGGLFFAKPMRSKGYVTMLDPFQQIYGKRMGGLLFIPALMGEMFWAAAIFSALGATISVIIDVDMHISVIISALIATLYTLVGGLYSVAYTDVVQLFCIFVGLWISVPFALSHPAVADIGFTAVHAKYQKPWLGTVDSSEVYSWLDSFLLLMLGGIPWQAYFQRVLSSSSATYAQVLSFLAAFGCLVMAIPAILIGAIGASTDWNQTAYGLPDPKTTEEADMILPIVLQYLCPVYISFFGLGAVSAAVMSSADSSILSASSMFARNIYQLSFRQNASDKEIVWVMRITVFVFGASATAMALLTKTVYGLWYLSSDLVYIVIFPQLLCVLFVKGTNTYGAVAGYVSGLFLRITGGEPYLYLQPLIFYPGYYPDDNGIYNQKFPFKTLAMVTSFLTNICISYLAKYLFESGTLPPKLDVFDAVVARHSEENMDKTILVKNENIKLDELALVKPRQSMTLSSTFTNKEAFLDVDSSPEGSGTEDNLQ
CHT PAM: allosteric activators of human choline transporter CHT; Q9GZV3; CHT-expressing cells, membrane potential dye, choline EC20; hits give high values; LV-AA mutant CHT in HEK293 cells; B-score at 10 µM; 310,000 compounds, 0.49% hits; AID 488977;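 active means initial fluorescence not abnormally high and integrated response B-score, plate-corrected, over 3 SD above library mean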
TMEM16A act: mouse TMEM16A channel activation, primary screen | Q8BHY3 | HEK293 TMEM16A/YFP-H148Q/I152L, iodide quench fluorescence; hits give low values | AID 623877 | B-score at 10 µM | 340,000 compounds, 0.3% hits;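 active means fluorescence-ratio B-score plate-corrected deviation score at least 3 library SD below zero, with starting fluorescence score within 5 deviations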;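 further: channel opened by trigger with iodide after compound preincubation; score built on the fluorescence ratio of max minus min over baseline; more negative score means more quench and so TMEM16A activation or potentiation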
TMEM16A inh: blocks the mouse calcium-activated chloride channel TMEM16A | 310,000 compounds, 1.2% hits | normalized B-score (activity score, 25-100; higher = stronger inhibition) at 10 µM | HEK293 TMEM16A/YFP iodide influx fluorescence, ionomycin | Q8BHY3;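 active means ratio plate-corrected score three or more library SD toward inhibition, starting fluorescence score within five deviations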;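 further: score derived from kinetic fluorescence span divided by baseline fluorescence per well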
Starred values were filed as active, the others as inactive; i = inactive; x = no result shown.

SMILES	CHT inh	CHT PAM	TMEM16A act	TMEM16A inh
OCCOCCn1c(-c2ccccc2)nc(=S)c2c1CCCC2	i	6.4*	i	i
CCCCCCCCNC(C)C(O)c1ccc(SC(C)C)cc1 (centres undefined)	i	i	i	25*
CC(Oc1ccc(Br)cc1)C(=O)Nc1ccc(S(=O)(=O)N(C)C2CCN(C)CC2)cc1 (centres undefined)	i	7.1*	-10*	i
C=C(C)Cn1c(C)cc(C)c(S(=O)(=O)c2cccc(C)c2)c1=O	i	i	i	100*
C#CCOCCOCCOCCNc1nc(N2CCN(C(=O)CCCCCCCCCCNC(=O)[C@H]([C@@H](C)CC)n3cc(CCCCN=C(N)N)nn3)CC2)nc(N2CCN(C(=O)CCCCCCCCCCNC(=O)[C@H]([C@@H](C)CC)n3cc(CCCCN=C(N)N)nn3)CC2)n1	i	i	x	i
O=C(NCCc1ccccc1)c1cc([N+](=O)[O-])ccc1N1CCOCC1	x	x	i	x
Cc1cc(NC(=O)COC(=O)C2CCN(S(=O)(=O)c3cccc(Cl)c3Cl)CC2)no1	i	i	i	100*
CCSc1nnc(NC(=O)CCC2CCCCC2)s1	i	i	i	i
COc1ccc(CN(C2CCCCC2C)S(=O)(=O)c2ccc(S(=O)(=O)N(C)C)cc2)cc1OC (centres undefined)	i	i	-29*	i
CC(C)C(=O)N1CCN(c2ccc(NC(=O)c3ccc4c(c3)OCCO4)cc2)CC1	i	i	i	i
COc1ccc(C(=O)Cn2nnc(-c3ccccc3NC(=O)c3ccco3)n2)cc1	i	i	-11*	i
CCOC(=O)C(CC)Sc1nnc(COc2ccc(C)cc2)n1-c1ccccc1 (centres undefined)	i	i	i	i
O=C(CCC1CCCN(C(=O)Cn2cnnn2)C1)NCc1ccc(F)c(F)c1 (centres undefined)	i	i	i	i
COc1ccc2c(c1OC)C(=O)N(c1cccc(C)c1)C2=O	i	i	-4.9*	i
CCOC(=O)C1CCN(S(=O)(=O)c2ccc(C)cc2)CC1	i	i	i	i
Cc1cc(C)n(-c2nnc(NCc3ccc(Cl)cc3)nn2)n1	i	i	i	i
COc1ccccc1-c1cc(C(=O)Nc2cccnc2)no1	i	11*	i	i
Cc1ccnc(NC(=O)c2ccc(COc3ccc(Cl)cc3)o2)c1	i	i	-10*	i
CC(C)Cc1ccc(CN2CCCC(NC(=O)c3cnc4ccccn4c3=O)C2)cc1 (centres undefined)	i	i	i	25*
Cc1nc2sc3c(c2c(=O)o1)CC(C)(C)OC3	i	i	i	i
CCCCCCCn1c(=N)n(CC(O)c2ccco2)c2ccccc21 (centres undefined)	i	i	i	i
CCN(C(=O)CSc1nc(C)nc2sc(C)c(C)c12)c1ccc(F)cc1	x	x	-41*	x
CCn1cc(-c2csc(N)n2)c(C)n1	i	i	i	i
O=C(O)c1ccc(-c2nc(-c3ccccc3)c(-c3cccs3)[nH]2)cc1	i	i	i	i
CCOc1ccccc1N(CC(=O)N1CCOCC1)S(=O)(=O)c1ccc(SC)cc1	x	x	-9.8*	x
SMILES	CHT inh	CHT PAM	TMEM16A act	TMEM16A inh
Cn1c(CNC(=O)OC(C)(C)C)nnc1SCc1c(Cl)cccc1Cl	i	i	i	i
COc1cccc(NC(=O)c2nc3ncccn3n2)c1	i	i	-5.4*	i
CCOC(=O)c1ccc(NC(=O)C2CCN(S(=O)(=O)c3ccccc3)CC2)cc1	i	i	i	i
Cc1ccc(S(=O)(=O)N(CC(=O)N2CCC(C)CC2)c2cccc(C)c2)cc1	i	i	i	25*
COc1cccc(NC(=O)Cn2c3ccccc3c3nc4n(c(=O)c32)CCCS4)c1	i	i	-52*	i
CCN(CC)S(=O)(=O)c1cccc(C(=O)Nc2cc(C)cc(C)c2)c1	i	i	i	i
Cc1cc(C)nc(NC(=O)c2ccc(C)c([N+](=O)[O-])c2)n1	i	i	i	i
COc1ccc(Br)cc1CN(C)CC(=O)NCCc1ccc(S(N)(=O)=O)cc1	i	i	i	i
CCOC(=O)c1ccccc1NC(=O)COC(=O)CSC(C)C(=O)Nc1cc(C)on1 (centres undefined)	i	i	i	i
O=S(=O)(Nc1cccnc1)c1cc(Cl)ccc1Cl	i	i	i	i
O=C1Nc2ccc(Cl)cc2[C@@](C#CC2CC2)(C(F)(F)F)O1	i	i	x	100*
CSc1ccccc1NC(=O)CSc1nncs1	i	i	i	i
CCOCCCNC(=O)CS(=O)(=O)Cc1nc(-c2cccc(OC)c2)oc1C	i	i	i	25*
Cc1ccc(S(=O)(=O)Nc2cc(C(F)(F)F)ccc2N2CCOCC2)c(C)c1	i	i	-14*	i
